We go through nine molecules from PubChem BioAssay (Tox21).

A short description of test [1]: qHTS assay to identify small molecule agonists of H2AX (AID 1224845; active means well fitted activation curve with a large enough effect in the signal ratio in the repeat runs, not every such curve was filed as active; the % refers to the signal ratio; further: on the % scale 0 is the no-effect control and ±100 the full control effect). In outline:
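Wild-type CHO-K1 cells plated overnight, then exposed 3 hr at 37C to compounds at 15 concentrations (0.76% DMSO). Lysed, then HTRF anti-pH2AX(S139)-cryptate/anti-H2AX-d2 detection after 24 hr at room temperature; emissions 665 and 620 nm.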

Test [2] can be described thus: qHTS assay to identify small molecule agonists of the hypoxia (HIF-1) signaling pathway (AID 1224846; active means well fitted activation curve with a large enough effect in the signal ratio in the repeat runs, not every such curve was filed as active; the % refers to the signal ratio; further: on the % scale 0 is the no-effect control and ±100 the full control effect). A digest of the protocol: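 Hypoxia-pathway activation was scored as increased beta-lactamase from an HRE-controlled reporter in ME-180 cells; plated at 2,000 cells per well with 0.5% dialyzed FBS, they were exposed 17 hrs to compounds and then given CCF4-AM.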
Test [3] in a line: qHTS assay to identify small molecule agonists of H2AX - cell viability counter screen (AID 1224847; calls by dose curve; further: nearly all actives have a fitted effect of over 30% in size; further: potency means the concentration at half of the fitted maximal effect). In outline:
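Cells plated first: CHO-K1, 1000 per well in 10% FBS medium, incubated overnight at 37C. Then 15-point compound titration added (final DMSO 0.76%) for 3 hr. Finally CellTiter-Glo added and luminescence read.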

Test [4] is described as follows: A CellTox Green Cytotoxicity Assay to monitor cytotoxicity in HEK293 cells - 0 hour (AID 1224869). Further: on the % scale 0 is the no-effect control and ±100 the full control effect; nearly all actives have a fitted effect of over 50% in size. In outline: (§1)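 Seeding of HEK293 cells together with cytotoxicity dye preceded a 5 h incubation at 37 C/5% CO2. Test compounds in DMSO were then added and fluorescence monitored across 40 h.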
A short description of test [5]: qHTS RealTime-Glo MT Cell Viability Assay in HepG2 cells - 40 hour (AID 1224870). Further: on the % scale 0 is the no-effect control and ±100 the full control effect; nearly all actives have a fitted effect of over 50% in size. A digest of the protocol:
(§2)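 HepG2 cells mixed with RealTime-Glo MT reagents (NanoLuc plus cell-permeant prosubstrate) were seeded at 600 cells/well, incubated 5 h at 37 C/5% CO2, then pinned with compounds in DMSO; nonlytic luminescence tracked viability during 40 h treatment.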

The nature of test [6]: A CellTox Green Cytotoxicity Assay to monitor cytotoxicity in HEK293 cells - 40 hour (AID 1224871). Further: nearly all actives have a fitted effect of over 45% in size. Further: potency means the concentration at half of the fitted maximal effect. A digest of the protocol: as §1
A short description of test [7]: qHTS RealTime-Glo MT Cell Viability Assay in HEK293 cells - 16 hour (AID 1224872). Further: nearly all actives have a fitted effect of over 50% in size. Further: potency means the concentration at half of the fitted maximal effect. A digest of the protocol: (§3)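 Nonlytic real-time viability readout: viable cells convert prosubstrate to NanoLuc substrate, giving luminescence proportional to live cell number. HEK293, 600 cells/well, compound added after 5 h, continuous culture at 37 C.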
The nature of test [8]: A CellTox Green Cytotoxicity Assay to monitor cytotoxicity in HEK293 cells - 24 hour (AID 1224875). Further: on the % scale 0 is the no-effect control and ±100 the full control effect; nearly all actives have a fitted effect of over 45% in size. A digest of the protocol:
as §1

The nature of test [9]: A CellTox Green Cytotoxicity Assay to monitor cytotoxicity in HepG2 cells - 16 hour (AID 1224876). Further: on the % scale 0 is the no-effect control and ±100 the full control effect; nearly all actives have a fitted effect of over 45% in size. A digest of the protocol:
(§4)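 Nonlytic assay: viable cells exclude the dye, so fluorescence scales with cell death. HepG2 at 600 cells/well, compounds added after 5 h, signal read across 40 h.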

The nature of test [10]: qHTS RealTime-Glo MT Cell Viability Assay in HepG2 cells - 32 hour (AID 1224877). Further: on the % scale 0 is the no-effect control and ±100 the full control effect; nearly all actives have a fitted effect of over 55% in size. In outline: (§5)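 Luminescence read-out: viable HepG2 cells reduce a prosubstrate to a NanoLuc substrate, giving a signal proportional to live cell number. Reads taken at 0, 8, 16, 24, 32 and 40 h of compound exposure at 37 C.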
A short description of test [11]: A CellTox Green Cytotoxicity Assay to monitor cytotoxicity in HepG2 cells - 24 hour (AID 1224878). Further: nearly all actives have a fitted effect of over 45% in size. Further: potency means the concentration at half of the fitted maximal effect. On Cytotoxicity: on the % scale 0 is the no-effect control and ±100 the full control effect. A digest of the protocol:
as §4

Test [12] can be described thus: A CellTox Green Cytotoxicity Assay to monitor cytotoxicity in HepG2 cells - 40 hour (AID 1224879). Further: nearly all actives have a fitted effect of over 40% in size. Further: potency means the concentration at half of the fitted maximal effect. A digest of the protocol: as §4
Test [13] is described as follows: qHTS assay to identify small molecule agonists of the estrogen related receptor (ERR) signaling pathway from Tox21 library (AID 1224849; calls by dose curve; further: on the % scale 0 is the no-effect control and ±100 the full control effect; nearly all actives have a fitted effect of over 15% in size). The conditions noted are these: ERR reporter cell line, ONE-Glo luciferase, 18 h; at 92.4 µM (top of the series) unless noted. In outline:
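Six hours post-seeding at 37 C/5% CO2, ERR cells receive DMSO-solubilised compounds; after 18 h at 37 C, ONE-Glo reagent is applied and luminescence recorded.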

The nature of test [14]: qHTS RealTime-Glo MT Cell Viability Assay in HepG2 cells - 8 hour (AID 1224873). Further: on the % scale 0 is the no-effect control and ±100 the full control effect; nearly all actives have a fitted effect of over 55% in size. A digest of the protocol: as §2
The nature of test [15]: qHTS assay to identify small molecule agonists of the hypoxia (HIF-1) signaling pathway - cell viability counter screen (AID 1224844; calls by dose curve; further: on the % scale 0 is the no-effect control and ±100 the full control effect; nearly all actives have a fitted effect of over 50% in size). In outline: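 Multiplexed with the HRE beta-lactamase assay, this viability read used CellTiter-Glo luminescence (30 min, RT) on HRE-bla ME-180 cells treated 17 hrs with compounds in 0.5% dialyzed FBS medium.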
Test [16] in a line: qHTS RealTime-Glo MT Cell Viability Assay in HepG2 cells - 24 hour (AID 1224867). In outline:
as §5

Test [17] can be described thus: qHTS RealTime-Glo MT Cell Viability Assay in HEK293 cells - 32 hour (AID 1224868). Further: nearly all actives have a fitted effect of over 50% in size. Further: potency means the concentration at half of the fitted maximal effect. In outline:
as §3

Test [18] in a line: qHTS RealTime-Glo MT Cell Viability Assay in HEK293 cells - 40 hour (AID 1224874). Further: nearly all actives have a fitted effect of over 50% in size. Further: potency means the concentration at half of the fitted maximal effect. On max response: on the % scale 0 is the no-effect control and ±100 the full control effect. To be noted: RealTime-Glo luminescence; max response: active compounds read low. In outline: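 Tox21 screen in HEK293 using RealTime-Glo MT chemistry, with cells and reagent co-dispensed. Luminescence proportional to viable cell number was captured at intervals during 40 h compound exposure at 37 C.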

The nature of test [19]: qHTS assay to identify small molecule antagonists of the estrogen related receptor (ERR) signaling pathway from Tox21 library (AID 1224848). In outline:
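Screening used an ERR reporter line supplied by NTP, exposed for 18 h at 37 C to library compounds delivered in DMSO. Signal was luciferase luminescence developed with ONE-Glo at room temperature for 30 min.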

Values without a mark were called inactive. Records with an inconclusive call do not appear. Calls of active or inactive are those of the source. Unless noted, the call rests on the fitted dose curve; in most records, active means well fitted curve in the direction sought with a large enough effect in the repeat runs; inconclusive means weak or mixed curves; inactive means no such curve, though single readings can be large; an effect the other way counts as inactive or inconclusive.

As to `Cc1ccc(-c2c(Cl)nc(C#N)n2S(=O)(=O)N(C)C)cc1`, the Potency result in test [1], in test [3], in [4], in [5], in test [6] and in test [7] was “inactive” throughout. The Potency entry in test [8], in test [9], in test [10], in test [11] and in [12] was “inactive” each time. Moreover, in [2], the molecule was called inactive.

On to `COP(=S)(Oc1cc(Cl)c(Br)cc1Cl)c1ccccc1` (stereo not drawn), for which the Potency result in test [1], in [4], in test [5], in [6], in test [14] and in test [8] was “inactive” each time. For the same molecule, the Potency entry in test [10] was “inactive”. In addition, in [2], the molecule was called inactive. For the same molecule, the activity change, positive = activation in test [13] is -31.4%.

On to `CCC(COC(=O)c1cc(OC)c(OC)c(OC)c1)(c1ccccc1)N(C)C` (stereo not drawn), for which the Potency entry in [15], in [16], in [4], in test [5], in test [6] and in test [14] was “inactive” in each case. In addition, the Potency result in test [8], in [9], in [10], in test [11] and in test [12] was “inactive” in each case. Further, in test [7], the Potency is 26.8 µM (active).

Consider `Oc1ccc(Cl)c(Cl)c1Cl`, for which the Potency result in test [1], in test [4], in test [9] and in test [10] was “inactive” throughout. The result in [2] was inactive.

As for `C/C=C/C=O`, the Potency result in [1], in test [3], in [16], in test [17], in [4] and in test [5] was “inactive” throughout. Besides, the Potency result in test [6], in test [14], in test [8], in test [9], in test [10] and in test [11] was “inactive” each time. Also, in test [12], the Potency result was “inactive”. Further, the call in test [2] was inactive. Further, in test [18], the max response is 5.18%.

As to `COc1nn(CSP(=S)(OC)OC)c(=O)s1`, the molecule was classed as inactive in test [2]. Also, the Potency result in test [16], in test [17], in test [4], in [5], in test [6] and in test [7] was “inactive” each time. The Potency result in [14], in [8], in [9] and in test [10] was “inactive” throughout. Also, in test [18], the max response was -3.23%.

For the molecule `CCCCC(O)(Cn1cncn1)c1ccc(Cl)cc1Cl` (stereo not drawn), the molecule was classed as inactive in test [2]. Moreover, the Potency was 113 µM (active) in [3]; 38.5 µM (active) in test [19]; 38.9 µM (active) in [17]; 54.9 µM (active) in test [6]; 43.6 µM (active) in [7]; 43.6 µM (active) in test [18]. The Potency is 43.6 µM (active) in test [11] and 48.9 µM (active) in [12]. Besides, the activity change, positive = activation in test [13] was -59.1%. Further, in [4], the Potency entry is “inactive”.

In the case of `COP(=O)(OC)O/C(=C/Cl)c1cc(Cl)c(Cl)cc1Cl`, the Potency result in test [15], in test [16], in test [4], in [14], in [8] and in test [9] was “inactive” throughout. Besides, the Potency entry in test [10] and in test [11] was “inactive” each time. The figures for the Potency in test [19] and in [12] were 22.9 µM (active) and 36.6 µM (active), respectively. In addition, in test [13], the activity change, positive = activation was -67.5%.

Regarding `OC(c1ccc(Cl)cc1)(c1ccc(Cl)cc1)c1cccnc1`, the Potency is 48.6 µM (active) in [19], 38.9 µM (active) in test [7] and 38.9 µM (active) in test [18]. Moreover, the activity change, positive = activation in [13] was -55.6%. Further, the Potency entry in test [4], in [5], in [6], in test [8], in test [9] and in [11] was “inactive” each time. In test [12], the Potency result was “inactive”.
